Assay results: PubChem BioAssay
Active and inactive are the calls of the source.

Columns and labels:
[1] = binders of probe aFSTL3 on microarray, primary screen, stem cell growth factor project, biochemical, small-molecule microarray, fluorescence 635/667 (AID 1064); conditions: higher = more signal;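 further: measures binding of the biotinylated anti-FSTL3 antibody to printed compounds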
[2] = binders from COS7 lysate, DM2A8 probe, primary screen, torsin A project, cell lysate, small-molecule microarray, fluorescence 635/667 (AID 1065); conditions: higher = more signal, COS7 lysate expressing mutant human TOR1A
[3] = binders of probe aFGF2 on microarray, primary screen, stem cell growth factor project, biochemical, small-molecule microarray, fluorescence 635/667 (AID 1067); conditions: higher = more signal;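 further: measures binding of biotinylated aFGF2 protein to printed compounds on slides; z-score merges feature fluorescence and signal-to-noise across triplicate slides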
[4] = binders of probe aFGF10 on microarray, primary screen, stem cell growth factor project, biochemical, small-molecule microarray, fluorescence 635/667 (AID 1071); conditions: higher = more signal;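 further: score merges 667 nm spot intensity and signal to noise from triplicate slides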
[5] = target: Neurogenic locus notch homolog protein 2 (Homo sapiens) (UniProt Q04721); experiment: Notch2 binders on small-molecule microarrays, primary screen, biochemical, small-molecule microarray, 635 nm fluorescence, stem cell growth factors (AID 1073); conditions: Notch2 binding, higher = more signal
[6] = target: Pro-neuregulin-1, membrane-bound isoform (Homo sapiens) (UniProt Q02297); experiment: NRG1 binders on small-molecule microarrays, primary screen, psychiatric disease protein project, biochemical, small-molecule microarray, fluorescence 635/667 (AID 1075); conditions: NRG1 binding, 635 nm fluorescence, higher = more signal;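 further: score combines 667 nm spot fluorescence with signal to noise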
Sequence of Pro-neuregulin-1, membrane-bound isoform (Homo sapiens) (Q02297 whole entry, looked up, the tested form may be a part, canonical isoform): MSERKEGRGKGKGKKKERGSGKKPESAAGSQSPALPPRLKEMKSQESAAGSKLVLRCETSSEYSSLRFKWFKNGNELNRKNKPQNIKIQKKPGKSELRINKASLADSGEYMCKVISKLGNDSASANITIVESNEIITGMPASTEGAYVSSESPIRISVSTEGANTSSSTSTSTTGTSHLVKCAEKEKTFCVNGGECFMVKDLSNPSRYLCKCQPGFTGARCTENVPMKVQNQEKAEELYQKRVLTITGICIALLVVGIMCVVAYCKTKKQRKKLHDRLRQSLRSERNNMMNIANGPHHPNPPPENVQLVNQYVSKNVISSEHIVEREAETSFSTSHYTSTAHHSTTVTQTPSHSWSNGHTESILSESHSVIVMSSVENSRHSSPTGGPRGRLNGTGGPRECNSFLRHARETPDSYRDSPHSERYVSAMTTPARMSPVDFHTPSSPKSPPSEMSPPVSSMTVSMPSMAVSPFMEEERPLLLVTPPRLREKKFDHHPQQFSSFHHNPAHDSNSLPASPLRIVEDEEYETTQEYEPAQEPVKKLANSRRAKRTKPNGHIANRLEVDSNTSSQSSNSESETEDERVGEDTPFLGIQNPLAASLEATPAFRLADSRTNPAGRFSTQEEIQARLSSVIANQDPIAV

[7] = system: Neuregulin-1 EGF-like domain; experiment: binders of neuregulin-1 EGF-like domain, primary screen, biochemical, small-molecule microarray, 635 nm fluorescence (AID 1081); conditions: small-molecule microarray binding, higher = more signal;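 further: binding of the protein to compounds printed on small-molecule microarray slides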
[8] = FRG1 promoter luciferase signal modulators, primary screen, FRG1 inhibition for FSHD, cell-based, C2C12 myotubes, firefly/Renilla luciferase, luminescence (AID 1084); conditions: higher = more signal, called active from +8 up or from −8 down
[9] = binders of probe aFST on microarray, primary screen, stem cell growth factor project, biochemical, small-molecule microarray, fluorescence 635/667 (AID 1086); conditions: higher = more signal;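 further: score merges 667 nm fluorescence with signal-to-noise of each printed compound spot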
[10] = binders of probe aHhip on microarray, primary screen, stem cell growth factor project, biochemical, small-molecule microarray, fluorescence 635/667 (AID 1087); conditions: higher = more signal;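 further: score merges spot fluorescence at 667nm with spot signal to noise ratio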
[11] = system: PRMT1 (protein arginine N-methyltransferase 1); experiment: PRMT1 binders on small-molecule microarrays, primary screen, biochemical, small-molecule microarray, 635 nm fluorescence (AID 1088); conditions: small-molecule microarray binding, higher = more signal;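 further: binding of Prmt1 protein to compounds spotted on small-molecule microarray slides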
[12] = yeast growth modulation, basal conditions, primary screen, YJM789 clinical isolate, OD600, 24 h (AID 1089);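 further: growth of clinical yeast isolate S. cerevisiae YJM 789 seeded 1000 cells per well; test concentration not given here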; conditions: S. cerevisiae YJM789 growth, higher = more signal, called active from +8 up or from −8 down
[13] = fission yeast growth modulation, primary screen, strain 972, OD600, 24 h, no modulator (AID 1090);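 further: basal condition with compound alone and no growth modifier present; test concentration not given here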; conditions: S. pombe 972 growth, higher = more signal, called active from +8 up or from −8 down
[14] = S. cerevisiae growth modulation with rapamycin, primary screen, strain BY4716, OD600, 96 h (AID 1091); conditions: higher = more signal, called active from +8 up or from −8 down; further: test concentration not given here
[15] = target: Torsin-1A-interacting protein 2 (Homo sapiens) (UniProt Q8NFQ8); experiment: LULL1 binders on small-molecule microarray, primary screen, cell lysate, human LULL1 lysate, 635/667 nm fluorescence (AID 1092); conditions: hLULL1 lysate binding, 635 nm fluorescence, higher = more signal;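 further: probe is lysate of COS7 cells overexpressing human LULL1; score merges per-feature 667 nm fluorescence with signal-to-noise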
Sequence of Torsin-1A-interacting protein 2 (Homo sapiens) (Q8NFQ8 whole entry, looked up): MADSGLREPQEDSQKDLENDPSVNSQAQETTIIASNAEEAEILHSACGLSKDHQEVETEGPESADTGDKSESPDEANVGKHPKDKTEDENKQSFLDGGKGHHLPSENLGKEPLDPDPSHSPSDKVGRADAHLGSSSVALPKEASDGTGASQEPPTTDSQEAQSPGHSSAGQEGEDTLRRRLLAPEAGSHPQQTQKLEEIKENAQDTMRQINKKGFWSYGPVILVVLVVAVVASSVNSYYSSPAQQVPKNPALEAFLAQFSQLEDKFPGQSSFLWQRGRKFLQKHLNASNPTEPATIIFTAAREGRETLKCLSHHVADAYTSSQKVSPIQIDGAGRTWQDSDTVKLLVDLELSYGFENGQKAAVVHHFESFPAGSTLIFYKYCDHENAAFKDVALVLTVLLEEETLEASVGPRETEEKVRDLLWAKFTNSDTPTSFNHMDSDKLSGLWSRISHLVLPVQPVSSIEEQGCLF

[16] = E. coli growth modulation, two-sided OD650, primary screen, E. coli filamentation project, strain DRC41, 24 h (AID 1093); conditions: OD650, 24 h, higher = more signal, called active from +8 up or from −8 down;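 further: MC1000 strain lacking acrAB efflux and sulA so SOS filamentation is blocked; test concentration not given here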
[17] = small-molecule microarray binders of probe aLefty2, primary screen, biochemical, biotinylated probe, 635/667 nm fluorescence (AID 1094); conditions: higher = more signal;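 further: score merges spot fluorescence near 667 nm with spot signal-to-noise ratio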
[18] = system: Noggin (protein binding on small-molecule microarray); experiment: Noggin binders on small-molecule microarray, primary screen, biochemical, 635/667 nm fluorescence (AID 1095); conditions: 635 nm fluorescence, higher = more signal;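 further: score merges 667 nm feature fluorescence with signal to noise over triplicate slides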
[19] = target: Neurogenic locus notch homolog protein 3 (Homo sapiens) (UniProt Q9UM47); experiment: NOTCH3 binders on small-molecule microarray, primary screen, biochemical, 635/667 nm fluorescence (AID 1096); conditions: NOTCH3 binding, 635 nm fluorescence, higher = more signal
Sequence of Neurogenic locus notch homolog protein 3 (Homo sapiens) (Q9UM47 whole entry, looked up): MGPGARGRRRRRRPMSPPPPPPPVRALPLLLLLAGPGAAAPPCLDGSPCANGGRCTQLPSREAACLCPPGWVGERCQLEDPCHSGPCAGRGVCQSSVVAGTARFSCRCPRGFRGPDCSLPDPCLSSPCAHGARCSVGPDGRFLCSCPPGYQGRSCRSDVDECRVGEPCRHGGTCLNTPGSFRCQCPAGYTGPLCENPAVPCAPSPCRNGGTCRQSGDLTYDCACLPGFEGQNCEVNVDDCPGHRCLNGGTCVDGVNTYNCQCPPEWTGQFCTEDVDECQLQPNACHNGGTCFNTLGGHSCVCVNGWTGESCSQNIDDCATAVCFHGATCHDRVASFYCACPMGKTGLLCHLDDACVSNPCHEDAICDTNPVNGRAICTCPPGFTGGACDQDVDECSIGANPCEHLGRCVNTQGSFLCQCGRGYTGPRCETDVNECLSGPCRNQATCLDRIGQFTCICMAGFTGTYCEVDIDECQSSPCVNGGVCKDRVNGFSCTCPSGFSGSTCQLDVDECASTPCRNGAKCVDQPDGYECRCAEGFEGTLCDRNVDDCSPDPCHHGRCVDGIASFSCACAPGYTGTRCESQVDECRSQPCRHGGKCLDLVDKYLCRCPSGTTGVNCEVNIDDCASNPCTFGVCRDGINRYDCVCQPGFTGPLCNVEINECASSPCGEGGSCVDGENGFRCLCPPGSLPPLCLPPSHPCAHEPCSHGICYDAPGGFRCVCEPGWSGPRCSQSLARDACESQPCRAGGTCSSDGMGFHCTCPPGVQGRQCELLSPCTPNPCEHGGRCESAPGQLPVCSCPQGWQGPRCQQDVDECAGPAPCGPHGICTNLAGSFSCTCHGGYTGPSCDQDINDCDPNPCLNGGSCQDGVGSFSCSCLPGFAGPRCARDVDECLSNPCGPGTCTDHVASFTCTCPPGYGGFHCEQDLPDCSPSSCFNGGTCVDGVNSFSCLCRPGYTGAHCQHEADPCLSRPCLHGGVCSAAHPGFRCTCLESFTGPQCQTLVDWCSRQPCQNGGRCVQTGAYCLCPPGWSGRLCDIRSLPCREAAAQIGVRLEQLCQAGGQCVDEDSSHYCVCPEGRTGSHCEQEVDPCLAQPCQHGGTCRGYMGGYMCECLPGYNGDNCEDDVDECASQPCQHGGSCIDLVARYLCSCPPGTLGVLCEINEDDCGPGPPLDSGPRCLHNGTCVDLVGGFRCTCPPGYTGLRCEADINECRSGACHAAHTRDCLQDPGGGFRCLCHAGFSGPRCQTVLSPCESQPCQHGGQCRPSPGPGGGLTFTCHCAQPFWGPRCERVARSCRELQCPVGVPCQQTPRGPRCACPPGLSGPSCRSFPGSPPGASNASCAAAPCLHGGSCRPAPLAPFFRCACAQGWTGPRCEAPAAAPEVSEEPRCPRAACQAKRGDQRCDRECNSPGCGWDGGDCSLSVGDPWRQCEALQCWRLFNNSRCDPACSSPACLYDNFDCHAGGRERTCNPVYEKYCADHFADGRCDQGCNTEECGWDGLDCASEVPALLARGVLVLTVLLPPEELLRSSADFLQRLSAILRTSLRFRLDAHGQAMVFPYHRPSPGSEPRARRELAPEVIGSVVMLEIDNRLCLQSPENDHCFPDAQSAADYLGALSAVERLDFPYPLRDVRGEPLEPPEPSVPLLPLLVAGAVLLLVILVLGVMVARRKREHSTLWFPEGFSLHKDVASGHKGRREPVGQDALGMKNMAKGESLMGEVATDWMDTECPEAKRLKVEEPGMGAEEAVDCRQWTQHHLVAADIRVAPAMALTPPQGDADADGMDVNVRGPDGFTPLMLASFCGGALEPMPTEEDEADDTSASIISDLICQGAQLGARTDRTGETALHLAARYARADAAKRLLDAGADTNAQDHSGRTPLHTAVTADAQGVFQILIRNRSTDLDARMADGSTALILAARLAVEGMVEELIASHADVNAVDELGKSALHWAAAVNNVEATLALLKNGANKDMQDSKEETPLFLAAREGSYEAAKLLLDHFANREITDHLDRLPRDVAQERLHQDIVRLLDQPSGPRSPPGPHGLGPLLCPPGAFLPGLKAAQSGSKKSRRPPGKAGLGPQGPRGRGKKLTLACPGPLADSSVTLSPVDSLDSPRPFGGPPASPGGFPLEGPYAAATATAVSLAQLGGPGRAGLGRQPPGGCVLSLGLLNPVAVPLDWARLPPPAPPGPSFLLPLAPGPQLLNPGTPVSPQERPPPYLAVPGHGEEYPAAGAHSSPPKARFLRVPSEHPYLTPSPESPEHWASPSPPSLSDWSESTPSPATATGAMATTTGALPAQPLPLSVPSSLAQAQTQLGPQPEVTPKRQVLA

[20] = small-molecule microarray binders of probe aEGFR, primary screen, biochemical, biotinylated probe, 635/667 nm fluorescence (AID 1097); conditions: higher = more signal;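 further: probe is a biotinylated anti-EGFR antibody binding compounds printed on slides; score combines fluorescence near 667 nm and signal to noise of each spot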

| SMILES | composite z-score [1] | composite z-score [2] | composite z-score [3] | composite z-score [4] | composite z-score [5] | composite z-score [6] | composite z-score [7] | z-score [8] | composite z-score [9] | composite z-score [10] | composite z-score [11] | z-score [12] | z-score [13] | z-score [14] | composite z-score [15] | z-score [16] | composite z-score [17] | composite z-score [18] | composite z-score [19] | composite z-score [20] |
| --- | --- | --- | --- | --- | --- | --- | --- | --- | --- | --- | --- | --- | --- | --- | --- | --- | --- | --- | --- | --- |
| O=C1[C@H]2[C@H]3[C@H](O)[C@H](O)CC(=NO[C@@H]4O[C@H](CO)[C@@H](O)[C@H](O)[C@H]4O)[C@H]3CC[C@H]2C(=O)N1C[C@@H]1CCCO1 | -0.151 | 1.07 | -0.121 | 0.126 | 0.57 | -0.506 | -0.744 | 0.189 (inactive) | 0.045 | -0.0994 | -0.099 | 0.539 (inactive) | 0.944 (inactive) | 0.734 (inactive) | -0.162 | 0.457 (inactive) | 0.0136 | 0.379 | 0.0492 | -0.0578 |
| COC(=O)CC=C[C@@H](C)[C@@H](C=NOC[C@@H](O)COCc1ccco1)NS(=O)(=O)c1ccc(C)cc1 | -0.568 | 0.9 | -0.162 | -0.28 | -0.572 | -0.767 | -0.929 | 0.184 (inactive) | -0.0225 | -0.0237 | 0.0315 | 0.0457 (inactive) | 1.02 (inactive) | 0.0521 (inactive) | -1.12 | 0.835 (inactive) | -0.202 | 0.704 | -0.834 | -0.195 |
| O=C1[C@H]2[C@H]3[C@H](O)[C@H](O)CC(=NOCc4ccccc4)[C@@H]3CC[C@H]2C(=O)N1c1cccc(Oc2ccccc2)c1 | -0.556 | 0.101 | -0.0579 | 0.554 | 0.359 | 1.48 | 0.988 | -0.441 (inactive) | 0.529 | 0.141 | 1.35 | 0.663 (inactive) | 0.277 (inactive) | -0.349 (inactive) | 1.6 | 0.589 (inactive) | 0.266 | 0.889 | 0.64 | -0.0967 |
| COc1cccc([C@H]2Oc3ccc(OC)cc3C(=NO[C@@H](C)c3cc(-c4c(C)cc(C)cc4C)no3)[C@@H]2O)c1 | 2.15 | -0.187 | -0.238 | -1.44 | -2.2 | -0.144 | -0.393 | -3.59 (inactive) | -0.391 | -0.45 | -0.506 | 0.463 (inactive) | 1.49 (inactive) | 0.626 (inactive) | -0.141 | -0.169 (inactive) | 0.25 | -2.14 | -2.58 | -0.434 |
| CC(=O)OC[C@H]1O[C@H](CCON=C(C)C)C=C[C@@H]1OC(C)=O | -0.711 | -0.224 | -0.116 | 0.146 | 0.121 | -0.172 | -0.529 | 0.2 (inactive) | 0.36 | -0.0645 | 0.0126 | 0.765 (inactive) | 0.568 (inactive) | 0.748 (inactive) | 0.24 | 0.193 (inactive) | -0.152 | 0.373 | 0.0158 | -0.0364 |
